Measured values: PubChem BioAssay (Tox21)
Records with an inconclusive call do not appear. The source made the active and inactive calls. Unless noted, calls follow the shape of the dose curve; as a rule, active = well fitted curve in the direction sought with a large enough effect in the repeat runs; inconclusive = weak or mixed curves; inactive = no such curve, though single readings can be large; an effect the other way counts as inactive or inconclusive.

How the values were obtained:
[1] = qHTS assay to identify small molecule antagonists of the thyroid receptor (TR) signaling pathway - cell viability counter screen (AID 743064); also: nearly all actives have a fitted effect of over 50% in size
Outline: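 Rat GH3 pituitary tumor cells stably expressing two TR response elements driving luciferase were plated, rested 4 h, then dosed with library compounds and T3 (1 nM final). After 23.5 h at 37 °C, CellTiter-Fluor was added for 30 min and fluorescence recorded.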

[2] = qHTS assay to identify small molecule antagonists of the thyroid receptor (TR) signaling pathway (AID 743065); also: series mostly up to about 70 µM; nearly all actives have a fitted effect of over 55% in size
Outline: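 GH3.TRE-Luc rat pituitary cells (two TREs driving luciferase) were dosed with compound, then stimulated with 1 nM T3 (final) for 23.5 h at 37 C. ONE-Glo luminescence was the read-out, with CellTiter-Fluor fluorescence as the cytotoxicity counter-screen.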

[3] = tested on: thyroid hormone receptor (rat, GH3 cells); test: qHTS assay to identify small molecule agonists of the thyroid receptor (TR) signaling pathway (AID 743066; calls by dose curve)
[4] = target: Estrogen receptor (Homo sapiens) (UniProt P03372); test: qHTS assay to identify small molecule antagonists of the estrogen receptor alpha (ER-alpha) signaling pathway (AID 743069; active = well fitted curve in the direction sought with a large enough effect in the signal ratio in the repeat runs, not every such curve was filed as active; the % refers to the signal ratio)
Outline: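 In this cell-based reporter format, GripTite HEK293 cells harbouring ER-alpha-UAS-bla were grown overnight with 2% charcoal-stripped FBS, dosed with DMSO-dissolved compounds, then challenged with 17beta-estradiol. After 18 hr at 37C, beta-lactamase activity was detected by FRET fluorescence.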

[5] = qHTS assay to identify small molecule antagonists of the estrogen receptor alpha (ER-alpha) signaling pathway - cell viability counter screen (AID 743074; calls by dose curve; also: nearly all actives have a fitted effect of over 45% in size)
[6] = target: Estrogen receptor (Homo sapiens) (UniProt P03372); test: qHTS assay to identify small molecule agonists of the estrogen receptor alpha (ER-alpha) signaling pathway (AID 743075; calls by dose curve)
[7] = target: Estrogen receptor (Homo sapiens) (UniProt P03372); test: qHTS assay to identify small molecule agonists of the estrogen receptor alpha (ER-alpha) signaling pathway using the BG1 cell line (AID 743079); also: nearly all actives have a fitted effect of over 20% in size
[8] = qHTS assay to identify small molecule antagonists of the estrogen receptor alpha (ER-alpha) signaling pathway using the BG1 cell line (AID 743080; calls by dose curve;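 also: BG1 cells stimulated with 17beta-estradiol alongside compound; series mostly up to about 70 µM; nearly all actives have a fitted effect of over 25% in size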)
Outline: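 Luciferase inhibition measured with ONE-Glo after 30 min at RT in BG1Luc4E2 cells given test compounds and 17beta-estradiol for 21.5 h at 37 C; CellTiter-Fluor viability read in the same wells beforehand.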

[9] = qHTS assay to identify small molecule antagonists of the estrogen receptor alpha (ER-alpha) signaling pathway using the BG1 cell line - cell viability counter screen (AID 743081);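 also: compound given together with 17beta-estradiol as the ER stimulus; series mostly up to about 70 µM; nearly all actives have a fitted effect of over 45% in size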
Aromatase (Homo sapiens) = Aromatase (Homo sapiens) (UniProt P11511); test: qHTS assay to identify aromatase inhibitors (AID 743083); also: series mostly up to about 70 µM; nearly all actives have a fitted effect of over 55% in size
[10] = qHTS assay to identify aromatase inhibitors - cell viability counter screen (AID 743084);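 also: cells stimulated with testosterone during compound exposure; nearly all actives have a fitted effect of over 55% in size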
[11] = target: Aryl hydrocarbon receptor (Homo sapiens) (UniProt P35869); test: qHTS assay to identify small molecule that activate the aryl hydrocarbon receptor (AhR) signaling pathway (AID 743085);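 also: HG2L7.5c1 human HepG2 liver cells with stably integrated DRE-driven firefly reporter; series mostly up to about 70 µM; nearly all actives have a fitted effect of over 15% in size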
Outline: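 Compounds were tested in HepG2 hepatocellular carcinoma cells harbouring a stably integrated luciferase gene under control of 20 DREs. Increased reporter signal after 24 h treatment at 37C was taken as AhR activation.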

[12] = qHTS assay to identify small molecule that activate the aryl hydrocarbon receptor (AhR) signaling pathway - cell viability counter screen (AID 743086);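 also: HepG2 liver cells carrying the AhR DRE luciferase reporter; series mostly up to about 70 µM; nearly all actives have a fitted effect of over 45% in size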
Outline: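 HepG2-AhR-luc (HG2L7.5c1) cells, 4000/well, treated 24 h at 37 C with compound; viability measured as CellTiter-Fluor fluorescence after 30 min in the same wells as the luciferase read.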

[13] = target: Peroxisome proliferator-activated receptor gamma (Homo sapiens) (UniProt P37231); test: qHTS assay to identify small molecule agonists of the peroxisome proliferator-activated receptor gamma (PPARg) signaling pathway (AID 743094; active = well fitted activation curve with a large enough effect in the signal ratio in the repeat runs, not every such curve was filed as active; the % refers to the signal ratio)
Outline: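 Fluorescence-based beta-lactamase readout in HEK293H PPARg UAS-bla cells after 17 h compound exposure (37C) and 1 h B/G FRET substrate incubation at room temperature.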

[14] = target: Peroxisome proliferator-activated receptor gamma (Homo sapiens) (UniProt P37231); test: qHTS assay to identify small molecule antagonists of the peroxisome proliferator-activated receptor gamma (PPARg) signaling pathway (AID 743191; calls by dose curve; also: series mostly up to about 63 µM; nearly all actives have a fitted effect of over 30% in size)
Outline: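 GeneBLAzer PPARg UAS-bla HEK293H cells, 5 h post-plating, exposed to compounds 17 h at 37C. LiveBLAzer B/G FRET substrate added for 1 h at room temperature; beta-lactamase reporter read by fluorescence intensity.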

[15] = qHTS assay to identify small molecule antagonists of the peroxisome proliferator-activated receptor gamma (PPARg) signaling pathway - cell viability counter screen (AID 743194); also: nearly all actives have a fitted effect of over 55% in size
Outline: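 Cytotoxicity counter screen in PPARg-bla HEK293H cells, same wells as reporter assay. Compounds plus 50 nM rosiglitazone (final) for 17 h at 37 C, then viability read by CellTiter-Glo luminescence.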

[16] = qHTS assay for small molecule agonists of the antioxidant response element (ARE) signaling pathway (AID 743202; active = well fitted activation curve with a large enough effect in the signal ratio in the repeat runs, not every such curve was filed as active; the % refers to the signal ratio)
Outline: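 HepG2 ARE-bla cells; 16 h treatment at 37 C; FRET-based beta-lactamase fluorescence read after 2 h substrate incubation at room temperature.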

[17] = qHTS assay for small molecule agonists of the antioxidant response element (ARE) signaling pathway - cell viability counter screen (AID 743203; calls by dose curve; also: nearly all actives have a fitted effect of over 55% in size)
Outline: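 Parallel cytotoxicity read-out for the ARE-bla screen: HepG2 reporter cells, 16 hrs with compounds, then CellTiter-Glo luminescence.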

[18] = qHTS assay for small molecule activators of the heat shock response signaling pathway - cell viability counter screen (AID 743209); also: nearly all actives have a fitted effect of over 50% in size
Outline: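 To flag cytotoxic compounds, HSE-bla HeLa cells plated at 1500 cells/well were dosed for 5 h at 37 C, followed by the reporter FRET read and then CellTiter-Glo, with luminescence recorded 30 min after reagent addition.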

[19] = qHTS assay for small molecule activators of the heat shock response signaling pathway (AID 743210; active = well fitted activation curve with a large enough effect in the signal ratio in the repeat runs, with a control signal flat, not every such curve was filed as active; the % refers to the signal ratio;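 also: HeLa cells with beta-lactamase reporter driven by heat shock elements; series mostly up to about 63 µM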)
Outline: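 Following overnight attachment, HSE-bla HeLa cells received test compounds for 5 h at 37 C; beta-lactamase activity was then detected via FRET substrate fluorescence.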

Measured: Potency

Estrogen receptor (Homo sapiens), sequence (P03372 whole entry, looked up): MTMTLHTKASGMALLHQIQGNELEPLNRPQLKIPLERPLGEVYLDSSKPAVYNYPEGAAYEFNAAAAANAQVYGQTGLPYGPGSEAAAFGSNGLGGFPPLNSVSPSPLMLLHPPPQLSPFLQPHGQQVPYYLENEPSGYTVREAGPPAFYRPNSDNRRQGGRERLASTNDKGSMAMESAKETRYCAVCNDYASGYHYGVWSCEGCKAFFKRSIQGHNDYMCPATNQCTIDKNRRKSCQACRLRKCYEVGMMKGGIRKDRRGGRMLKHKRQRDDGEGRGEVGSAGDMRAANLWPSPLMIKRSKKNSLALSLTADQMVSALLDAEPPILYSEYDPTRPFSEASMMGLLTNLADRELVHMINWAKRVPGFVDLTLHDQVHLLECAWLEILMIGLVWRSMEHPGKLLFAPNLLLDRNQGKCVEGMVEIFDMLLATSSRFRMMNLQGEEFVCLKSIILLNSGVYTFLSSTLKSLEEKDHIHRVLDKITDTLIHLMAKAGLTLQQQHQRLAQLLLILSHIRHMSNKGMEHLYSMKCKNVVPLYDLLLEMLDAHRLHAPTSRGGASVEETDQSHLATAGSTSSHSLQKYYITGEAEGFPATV
Aryl hydrocarbon receptor (Homo sapiens), sequence (P35869 whole entry, looked up): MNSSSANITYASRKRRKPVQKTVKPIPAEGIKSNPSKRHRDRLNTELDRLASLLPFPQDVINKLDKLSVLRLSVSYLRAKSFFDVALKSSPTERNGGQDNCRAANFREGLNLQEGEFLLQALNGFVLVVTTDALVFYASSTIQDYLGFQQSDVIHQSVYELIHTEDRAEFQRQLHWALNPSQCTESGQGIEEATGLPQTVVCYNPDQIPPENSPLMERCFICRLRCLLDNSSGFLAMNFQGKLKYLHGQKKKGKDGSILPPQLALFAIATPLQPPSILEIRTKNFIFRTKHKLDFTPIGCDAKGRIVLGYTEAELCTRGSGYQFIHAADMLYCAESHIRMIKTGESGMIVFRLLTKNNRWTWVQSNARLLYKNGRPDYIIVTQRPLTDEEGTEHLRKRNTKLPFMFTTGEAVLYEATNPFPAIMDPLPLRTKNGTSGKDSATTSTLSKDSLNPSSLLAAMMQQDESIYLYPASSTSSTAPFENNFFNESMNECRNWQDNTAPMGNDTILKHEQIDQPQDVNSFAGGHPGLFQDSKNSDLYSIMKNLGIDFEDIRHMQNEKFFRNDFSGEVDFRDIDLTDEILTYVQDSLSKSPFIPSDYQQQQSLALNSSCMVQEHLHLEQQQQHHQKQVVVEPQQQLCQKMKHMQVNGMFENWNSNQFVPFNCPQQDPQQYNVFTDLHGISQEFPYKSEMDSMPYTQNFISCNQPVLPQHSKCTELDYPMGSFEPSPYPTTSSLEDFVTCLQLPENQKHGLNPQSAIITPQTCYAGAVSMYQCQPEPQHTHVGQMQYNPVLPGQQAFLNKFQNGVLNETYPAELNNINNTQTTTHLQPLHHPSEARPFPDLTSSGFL
Aromatase (Homo sapiens), sequence (P11511 whole entry, looked up): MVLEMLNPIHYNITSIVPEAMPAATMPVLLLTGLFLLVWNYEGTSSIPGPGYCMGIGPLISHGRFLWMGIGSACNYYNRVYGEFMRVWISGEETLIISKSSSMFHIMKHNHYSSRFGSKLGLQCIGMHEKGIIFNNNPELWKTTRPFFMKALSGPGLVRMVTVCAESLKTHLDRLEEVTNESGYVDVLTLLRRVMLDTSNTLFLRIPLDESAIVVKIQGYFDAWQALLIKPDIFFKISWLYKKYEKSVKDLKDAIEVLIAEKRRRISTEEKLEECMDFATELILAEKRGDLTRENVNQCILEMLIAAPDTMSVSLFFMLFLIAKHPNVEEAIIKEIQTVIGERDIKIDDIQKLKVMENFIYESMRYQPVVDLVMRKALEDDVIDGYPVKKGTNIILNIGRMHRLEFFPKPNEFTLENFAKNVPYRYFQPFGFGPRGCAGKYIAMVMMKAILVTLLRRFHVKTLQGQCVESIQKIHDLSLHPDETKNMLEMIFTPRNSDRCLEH
Peroxisome proliferator-activated receptor gamma (Homo sapiens), sequence (P37231 whole entry, looked up): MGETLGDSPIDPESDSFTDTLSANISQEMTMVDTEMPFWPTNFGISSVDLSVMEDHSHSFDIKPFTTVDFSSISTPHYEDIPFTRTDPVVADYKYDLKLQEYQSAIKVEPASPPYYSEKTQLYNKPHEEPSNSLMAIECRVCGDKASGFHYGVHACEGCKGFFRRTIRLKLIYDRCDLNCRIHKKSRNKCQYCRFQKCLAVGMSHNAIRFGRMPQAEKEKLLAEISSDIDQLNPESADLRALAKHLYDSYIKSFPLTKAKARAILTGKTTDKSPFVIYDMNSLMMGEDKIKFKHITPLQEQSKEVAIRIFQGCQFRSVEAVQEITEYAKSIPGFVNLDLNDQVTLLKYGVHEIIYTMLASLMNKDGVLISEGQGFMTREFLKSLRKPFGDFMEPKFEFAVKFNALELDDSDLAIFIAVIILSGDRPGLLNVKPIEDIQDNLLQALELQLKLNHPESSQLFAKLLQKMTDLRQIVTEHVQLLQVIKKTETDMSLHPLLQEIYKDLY

CC(=O)Oc1ccc(C)cc1
inactive: [1] | [2] | [3] | [4] | [5] | [6] | [7] | [8] | [9] | Aromatase (Homo sapiens) | [10] | [11] | [12] | [13] | [14] | [15] | [16] | [17] | [18] | [19]

O=C(O)c1ccc(S(=O)(=O)N(Cl)Cl)cc1
inactive: [1] | [2] | [3] | [4] | [5] | [6] | [7] | [8] | [9] | Aromatase (Homo sapiens) | [10] | [11] | [12] | [13] | [14] | [15] | [17] | [18] | [19]

c1ccc2c(c1)Cc1ccccc1-2
inactive: [1] | [2] | [3] | [4] | [5] | [6] | [7] | [8] | [9] | Aromatase (Homo sapiens) | [10] | [11] | [12] | [13] | [14] | [17] | [18] | [19]

OCc1ccccc1
inactive: [1] | [2] | [3] | [4] | [5] | [6] | [7] | [8] | [9] | Aromatase (Homo sapiens) | [10] | [11] | [12] | [13] | [14] | [16] | [17] | [18] | [19]

C=CC(=O)OCCC(=O)O
inactive: [1] | [2] | [3] | [4] | [5] | [6] | [7] | [9] | Aromatase (Homo sapiens) | [10] | [11] | [12] | [13] | [14] | [15] | [17] | [18] | [19]

CCCCCC(=O)O
inactive: [1] | [2] | [3] | [4] | [5] | [6] | [7] | [8] | [9] | Aromatase (Homo sapiens) | [10] | [11] | [12] | [13] | [15] | [16] | [17] | [18] | [19]

Clc1ccccn1
inactive: [1] | [2] | [3] | [5] | [9] | [12] | [15] | [16] | [17] | [18] | [19]

C[C@]12CCC(=O)C=C1CC[C@@H]1[C@@H]2[C@@H](O)C[C@@]2(C)[C@H]1CC[C@]2(O)C(=O)CO
inactive: [1] | [2] | [3] | [5] | [9] | Aromatase (Homo sapiens) | [10] | [11] | [12] | [13] | [14] | [17] | [18] | [19]

COc1ccccc1OCC(O)CO (stereo unspecified)
inactive: [1] | [2] | [3] | [5] | [9] | Aromatase (Homo sapiens) | [10] | [11] | [12] | [13] | [14] | [15] | [16] | [17] | [18]

CN(C)CCOC(=O)COc1ccc(Cl)cc1
inactive: [1] | [2] | [3] | [5] | [9] | Aromatase (Homo sapiens) | [10] | [12] | [13] | [14] | [15] | [17] | [18] | [19]

CCCCCCCCCCCC(=O)OC
inactive: [2] | [3] | [4] | [5] | [6] | [7] | [8] | [9] | Aromatase (Homo sapiens) | [10] | [11] | [12] | [13] | [14] | [15] | [16] | [17] | [18] | [19]

CC(C)CC(=O)CC(C)CC(C)C (stereo unspecified)
inactive: [1] | [2] | [3] | [5] | [9] | Aromatase (Homo sapiens) | [10] | [12] | [13] | [14] | [17] | [18] | [19]

O=C(O)CCCCCCCCC(=O)O
inactive: [1] | [2] | [3] | [5] | [9] | Aromatase (Homo sapiens) | [10] | [11] | [12] | [13] | [14] | [16] | [17] | [18] | [19]

CC(C)CC(C)O (stereo unspecified)
inactive: [2] | [3] | [4] | [5] | [6] | [7] | [8] | [9] | Aromatase (Homo sapiens) | [10] | [11] | [12] | [13] | [14] | [15] | [17] | [18] | [19]

CCc1ccccc1CC
inactive: [2] | [3] | [4] | [5] | [6] | [7] | [8] | [9] | Aromatase (Homo sapiens) | [10] | [11] | [12] | [13] | [14] | [15] | [17] | [18] | [19]

CSc1ccc(Cl)cc1
inactive: [2] | [3] | [4] | [5] | [6] | [7] | [8] | [9] | Aromatase (Homo sapiens) | [10] | [11] | [12] | [13] | [14] | [15] | [17] | [18] | [19]

CC(CCO)CC(C)(C)C (stereo unspecified)
inactive: [2] | [3] | [4] | [5] | [6] | [7] | [8] | [9] | Aromatase (Homo sapiens) | [10] | [11] | [12] | [13] | [14] | [15] | [17] | [18] | [19]
